Measured values: PubChem BioAssay (NCI)
Compounds without any hit were thinned out: in the full panel of roughly 79,000, 15% have a hit. Active and inactive are the calls of the source. No stated cut-off is given here; in the data, active means growth inhibition above about 70%; inactive means the rest.

Experiments:
[1] = NCI Yeast Anticancer Drug Screen. Data for the rad52 strain (AID 147);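 further: 0% = growth of vehicle-treated control cultures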; details: S. cerevisiae rad52 mutant growth inhibition, stronger effect = higher value
How it was run: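 Compounds are applied to a genetically defined yeast strain lacking normal DNA damage repair, and inhibition of growth is expressed relative to cultures given vehicle only.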

[2] = NCI Yeast Anticancer Drug Screen. Data for the wt1 strain (AID 149);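 further: 0% = growth of vehicle-treated wt1 cultures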; details: S. cerevisiae wt1 strain (SPY 50644) growth inhibition, stronger effect = higher value
How it was run: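 The wt1 strain was treated with compounds, and growth was compared with vehicle-treated cultures to give inhibition.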

[3] = NCI Yeast Anticancer Drug Screen. Data for the rad50EPP+ strain (AID 151);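 further: 0% = growth of vehicle-treated control cultures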; details: S. cerevisiae rad50 mutant strain, stronger effect = higher value
How it was run: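 Compounds were applied to the rad50EPP+ yeast strain, which bears a defined DNA repair alteration, and growth inhibition was determined relative to vehicle-treated cultures.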

[4] = NCI Yeast Anticancer Drug Screen. Data for the rad50 strain (AID 155);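 further: 0% = growth of vehicle-only cultures of the same strain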; details: S. cerevisiae rad50 strain growth inhibition, stronger effect = higher value
How it was run: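 Cells are treated with compound, grown, and their growth is then scored against vehicle-only cultures of the same repair-deficient yeast strain.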

[5] = NCI Yeast Anticancer Drug Screen. Data for the mec2-1 strain (AID 157); details: S. cerevisiae mec2-1 strain, stronger effect = higher value
How it was run: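 Strain: mec2-1 (DNA repair/cell cycle alteration). Compound exposure, then growth measured; inhibition expressed relative to vehicle.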

[6] = NCI Yeast Anticancer Drug Screen. Data for the rad14 strain (AID 159);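 further: 0% = growth of vehicle-treated control cultures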; details: S. cerevisiae rad14 strain growth inhibition, stronger effect = higher value
How it was run: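 Readout: yeast growth inhibition, referenced to vehicle-only cultures. Strain bears a defined alteration in DNA damage repair.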

[7] = NCI Yeast Anticancer Drug Screen. Data for the sgs1 mgt1 strain (AID 161);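 further: 0% = growth of cultures given vehicle only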; details: S. cerevisiae sgs1 mgt1 strain, stronger effect = higher value
How it was run: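 Mutant yeast exposed to compound; growth scored against vehicle-only wells.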

[8] = NCI Yeast Anticancer Drug Screen. Data for the CLN2oe strain (AID 163);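 further: 0% = growth of vehicle-only control cultures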; details: S. cerevisiae CLN2oe strain, stronger effect = higher value
How it was run: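 Growth of a genetically modified yeast strain is measured after compound exposure and compared with cultures given vehicle alone.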

[9] = NCI Yeast Anticancer Drug Screen. Data for the cln2 rad14 strain (AID 165);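 further: 0% = growth equal to vehicle treated cultures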; details: S. cerevisiae cln2 rad14 strain, stronger effect = higher value
How it was run: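 Compounds are applied to the cln2 rad14 yeast strain, and growth is then compared with that of vehicle-treated cultures to give inhibition.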

[10] = NCI Yeast Anticancer Drug Screen. Data for the bub3 strain (AID 167); details: S. cerevisiae bub3 mutant strain, stronger effect = higher value
How it was run: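 Part of a panel of yeast mutants defective in DNA damage repair or cell cycle regulation. Each strain is grown with compound, and inhibition is calculated relative to solvent-treated cultures.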

[11] = NCI Yeast Anticancer Drug Screen. Data for the wt2 strain (AID 169);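 further: 0% = growth of vehicle-treated yeast cultures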; details: S. cerevisiae wt2 strain growth inhibition, stronger effect = higher value
How it was run: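 This strain belongs to a panel of yeast strains with defined genetic alterations in DNA damage repair or cell cycle control. Compounds are applied, and growth inhibition is measured against vehicle-treated cultures.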

[12] = NCI Yeast Anticancer Drug Screen. Data for the mlh1 strain (AID 171);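 further: 0% = growth of vehicle-treated control cultures of the same strain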; details: S. cerevisiae mlh1 strain growth inhibition, stronger effect = higher value
How it was run: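 Growth of the mutant yeast strain after compound exposure, expressed as inhibition relative to vehicle-only controls.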

[13] = NCI Yeast Anticancer Drug Screen. Data for the sgs1 strain (AID 173);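 further: 0% = growth of vehicle-only control cultures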; details: S. cerevisiae sgs1 mutant, stronger effect = higher value
How it was run: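 Growth of a yeast strain bearing a defined genetic alteration is measured after compound treatment. Inhibition is expressed relative to vehicle-only controls.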

[14] = NCI Yeast Anticancer Drug Screen. Data for the mlh1 rad18 strain (AID 175); details: S. cerevisiae mlh1 rad18 strain growth inhibition, stronger effect = higher value
How it was run: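 Read-out is yeast growth inhibition, calculated against vehicle-only controls. The compound was applied to a strain engineered with DNA damage repair alterations.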

[15] = NCI Yeast Anticancer Drug Screen. Data for the rad18 strain (AID 177); details: S. cerevisiae rad18 mutant growth inhibition, stronger effect = higher value
How it was run: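 Growth of the mutant yeast strain after compound exposure, normalised to vehicle-only cultures.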

[16] = NCI Yeast Anticancer Drug Screen. Data for the mgt1 strain (AID 153); details: S. cerevisiae mgt1 mutant growth inhibition, stronger effect = higher value
How it was run: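 Strain: mgt1 yeast, one of a set carrying defined DNA damage repair or cell cycle control alterations. Compound-treated growth compared with vehicle.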

[17] = at 5.0 µM (retest, dose inferred, filed as 0.5)
[18] = at 50.0 µM (retest, dose inferred, filed as 5.0)

Measured: growth inhibition

CCOC(=O)/C(=C\c1cccc(C)c1)C(C)=O
inactive: [1]; at 1.2 µM -3% | [1]; at 3.7 µM 10% | [1]; at 11.0 µM 67% | [2]; at 1.2 µM -37% | [2]; at 3.7 µM -15% | [2]; at 11.0 µM 29% | [3]; at 1.2 µM 48% | [3]; at 3.7 µM 31% | [3]; at 11.0 µM 60% | [4]; at 1.2 µM -13% | [4]; at 3.7 µM -8% | [4]; [17] 20% | [4]; at 11.0 µM 58% | [5]; at 1.2 µM 0% | [5]; at 3.7 µM 3% | [5]; [17] -5% | [6]; at 1.2 µM -6% | [6]; at 3.7 µM -7% | [6]; at 11.0 µM 38% | [7]; [17] 19% | [8]; at 1.2 µM 11% | [8]; at 3.7 µM 4% | [8]; at 11.0 µM 55% | [9]; [17] 5% | [10]; at 1.2 µM 1% | [10]; at 3.7 µM 14% | [10]; [17] 55% | [11]; at 1.2 µM 20% | [11]; at 3.7 µM 23% | [11]; at 11.0 µM 69% | [12]; at 1.2 µM 13% | [12]; at 3.7 µM 18% | [13]; at 1.2 µM 22% | [13]; at 3.7 µM 51% | [14]; [17] 15% | [15]; at 1.2 µM 3% | [15]; at 3.7 µM 12% | [15]; at 11.0 µM 65%
active: [1]; at 33.0 µM 91% | [1]; at 100.0 µM 99% | [2]; at 33.0 µM 88% | [2]; at 100.0 µM 98% | [3]; at 33.0 µM 91% | [3]; at 100.0 µM 99% | [4]; at 33.0 µM 89% | [4]; [18] 91% | [4]; at 50.0 µM 92.3% | [4]; at 100.0 µM 98% | [5]; at 11.0 µM 71% | [5]; at 33.0 µM 95% | [5]; [18] 96% | [5]; at 50.0 µM 93.5% | [5]; at 100.0 µM 100% | [6]; at 33.0 µM 93% | [6]; at 100.0 µM 99% | [7]; [18] 94% | [7]; at 50.0 µM 92.5% | [8]; at 33.0 µM 92% | [8]; at 100.0 µM 99% | [9]; [18] 88% | [9]; at 50.0 µM 87.5% | [10]; at 11.0 µM 89% | [10]; at 33.0 µM 97% | [10]; [18] 96% | [10]; at 50.0 µM 90.2% | [10]; at 100.0 µM 99% | [11]; at 33.0 µM 92% | [11]; at 100.0 µM 99% | [12]; at 11.0 µM 80% | [12]; at 33.0 µM 95% | [12]; at 100.0 µM 98% | [13]; at 11.0 µM 84% | [13]; at 33.0 µM 94% | [13]; at 100.0 µM 98% | [14]; [18] 94% | [14]; at 50.0 µM 90.4% | [15]; at 33.0 µM 89% | [15]; at 100.0 µM 98%

CC1=NN(C(=O)CC(=O)NC(=O)/C=C\c2ccccc2)C(=O)C1N=Nc1ccc([N+](=O)[O-])cc1 (stereo not drawn)
inactive: [1]; at 1.2 µM -1% | [1]; at 3.7 µM 3% | [1]; at 11.0 µM 56% | [2]; at 1.2 µM 2% | [2]; at 3.7 µM 4% | [2]; at 11.0 µM 20% | [2]; at 33.0 µM 35% | [2]; at 100.0 µM 34% | [3]; at 1.2 µM 19% | [3]; at 3.7 µM 42% | [3]; at 11.0 µM 62% | [3]; at 33.0 µM 64% | [3]; at 100.0 µM 60% | [16]; at 1.2 µM 1% | [16]; at 3.7 µM 9% | [16]; at 11.0 µM 32% | [16]; at 33.0 µM 51% | [16]; at 100.0 µM 55% | [5]; at 1.2 µM 3% | [5]; at 3.7 µM 8% | [5]; [17] -13% | [5]; at 11.0 µM 26% | [5]; at 33.0 µM 49% | [5]; [18] 35% | [5]; at 100.0 µM 43% | [6]; at 1.2 µM 1% | [6]; at 3.7 µM 5% | [6]; at 11.0 µM 21% | [6]; at 33.0 µM 41% | [6]; at 100.0 µM 46% | [7]; [17] -1% | [7]; [18] 54% | [7]; at 50.0 µM 65.3% | [8]; at 1.2 µM 6% | [8]; at 3.7 µM 9% | [8]; at 11.0 µM 20% | [8]; at 33.0 µM 34% | [8]; at 100.0 µM 37% | [9]; [17] 43% | [9]; [18] 49% | [9]; at 50.0 µM 51.2% | [10]; at 1.2 µM -1% | [10]; at 3.7 µM 4% | [10]; [17] -4% | [10]; at 11.0 µM 30% | [10]; at 33.0 µM 57% | [10]; [18] 51% | [10]; at 100.0 µM 58% | [12]; at 1.2 µM 0% | [12]; at 3.7 µM 10% | [12]; at 11.0 µM 37% | [12]; at 33.0 µM 68% | [12]; at 100.0 µM 69% | [13]; at 1.2 µM 2% | [13]; at 3.7 µM 16% | [13]; at 11.0 µM 61% | [14]; [17] -3% | [14]; [18] 65% | [15]; at 1.2 µM -8% | [15]; at 3.7 µM 4%
active: [1]; at 33.0 µM 75% | [1]; at 100.0 µM 72% | [5]; at 50.0 µM 77.5% | [10]; at 50.0 µM 79.5% | [13]; at 33.0 µM 77% | [13]; at 100.0 µM 74% | [14]; at 50.0 µM 76.6% | [15]; at 11.0 µM 77% | [15]; at 33.0 µM 83% | [15]; at 100.0 µM 82%

CN(C)CCNc1ccc2ncn3c4ccc(O)cc4c(=O)c1c23
active: [4]; [18] 86%
inactive: [1]; at 1.2 µM -10% | [1]; at 3.7 µM 3% | [1]; at 11.0 µM 4% | [1]; at 33.0 µM 3% | [1]; at 100.0 µM 30% | [2]; at 1.2 µM -21% | [2]; at 3.7 µM -6% | [2]; at 11.0 µM -21% | [2]; at 33.0 µM 0% | [2]; at 100.0 µM -27% | [3]; at 1.2 µM -33% | [3]; at 3.7 µM -12% | [3]; at 11.0 µM -21% | [3]; at 33.0 µM -1% | [3]; at 100.0 µM 5% | [16]; at 1.2 µM -5% | [16]; at 3.7 µM 7% | [16]; at 11.0 µM -19% | [16]; at 33.0 µM -10% | [16]; at 100.0 µM 2% | [4]; at 1.2 µM -14% | [4]; at 3.7 µM 4% | [4]; [17] 50% | [4]; at 11.0 µM -6% | [4]; at 33.0 µM 8% | [4]; at 50.0 µM -17.1% | [4]; at 100.0 µM 22% | [5]; at 1.2 µM -12% | [5]; at 3.7 µM -7% | [5]; [17] 0% | [5]; at 11.0 µM -4% | [5]; at 33.0 µM -9% | [5]; [18] 7% | [5]; at 50.0 µM -10.1% | [5]; at 100.0 µM -20% | [7]; [17] 13% | [7]; [18] 7% | [7]; at 50.0 µM -10.6% | [8]; at 1.2 µM -12% | [8]; at 3.7 µM 1% | [8]; at 11.0 µM 9% | [8]; at 33.0 µM 13% | [8]; at 100.0 µM 8% | [9]; [17] 9% | [9]; [18] 12% | [9]; at 50.0 µM 27.6% | [11]; at 1.2 µM -8% | [11]; at 3.7 µM -3% | [11]; at 11.0 µM -2% | [11]; at 33.0 µM -8% | [11]; at 100.0 µM -11% | [12]; at 1.2 µM -23% | [12]; at 3.7 µM -21% | [12]; at 11.0 µM -15% | [12]; at 33.0 µM -4% | [12]; at 100.0 µM -8% | [13]; at 1.2 µM -21% | [13]; at 3.7 µM -17% | [13]; at 11.0 µM -3%
